# Only a selection was taken, and the strongest signals are over-represented in it overall.
# B1: AT1G15820(2) (Arabidopsis thaliana), Q9LMQ2 (protein)
# chain: MAMAVSGAVLSGLGSSFLTGGKRGATALASGVGTGAQRVGRKTLIVAAAAAQPKKSWIPAVKGGGNFLDPEWLDGSLPGDFGFDPLGLGKDPAFLKWYREAELIHGRWAMAAVLGIFVGQAWSGVAWFEAGAQPDAIAPFSFGSLLGTQLLLMGWVESKRWVDFFNPDSQSVEWATPWSKTAENFANYTGDQGYPGGRFFDPLGLAGKNRDGVYEPDFEKLERLKLAEIKHSRLAMVAMLIFYFEAGQGKTPLGALGL
# Legend:
# Assay in all cases: glycan array binding signal (z-score within array); higher = stronger binding
# Conditions in all cases: glycan notation: IUPAC condensed, linker removed
# [1] = molecular target: Fuc(a1-2)Gal(b1-4)GlcNAc(b1-2)Man(a1-3)[Fuc(a1-2)Gal(b1-4)GlcNAc(b1-2)Man(a1-6)]Man(b1-4)GlcNAc(b1-4)[Fuc(a1-6)]GlcNAc
# How it was run: (§1)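 Negative Z-scores can be read as non-binding. The Z-score is calculated within each array and then averaged across arrays of one protein sequence at different concentrations or buffers and across linkers. Arrays, 3228 in all, were curated from the Consortium for Functional Glycomics database and kept only where the protein sequence was available.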
# [2] = molecular target: Fuc(a1-2)[Gal(a1-3)]Gal(b1-3)GalNAc
# How it was run: as §1
# [3] = molecular target: Fuc(a1-2)[Gal(a1-4)]Gal(b1-4)GlcNAc
# How it was run: as §1
# [4] = molecular target: Fuc(a1-2)[GalNAc(a1-3)]Gal(b1-4)Glc
# How it was run: as §1
# [5] = molecular target: Fuc(a1-2)[GalNAc(a1-3)]Gal(b1-4)[Fuc(a1-3)]GlcNAc(b1-3)GalNAc
# How it was run: as §1
# [6] = molecular target: Fuc(a1-3)[GalNAc(b1-4)]GlcNAc
# How it was run: as §1
# [7] = molecular target: Gal(a1-3)GalNAc
# How it was run: as §1
# [8] = molecular target: Gal(a1-3)[Gal(a1-4)]Gal(b1-4)GlcNAc
# How it was run: as §1
# [9] = molecular target: Gal(a1-4)Gal(b1-4)Glc
# How it was run: as §1
# [10] = molecular target: Gal(b1-2)Gal
# How it was run: as §1
# [11] = molecular target: Gal(b1-3)GalNAc(b1-4)Gal(b1-4)Glc
# How it was run: as §1
# [12] = molecular target: Gal(b1-3)GlcNAc
# How it was run: as §1
# [13] = molecular target: Gal(b1-3)GlcNAc(b1-2)Man(a1-3)[Gal(b1-3)GlcNAc(b1-2)Man(a1-6)]Man(b1-4)GlcNAc(b1-4)GlcNAc
# How it was run: as §1
# [14] = molecular target: Gal(b1-3)GlcNAc(b1-3)Gal(b1-4)Glc
# How it was run: as §1
# [15] = molecular target: Gal(b1-3)GlcNAc(b1-3)Gal(b1-4)GlcNAc(b1-3)Gal(b1-4)GlcNAc(b1-2)[Gal(b1-3)GlcNAc(b1-3)Gal(b1-4)GlcNAc(b1-3)Gal(b1-4)GlcNAc(b1-6)]Man(a1-6)[Gal(b1-3)GlcNAc(b1-3)Gal(b1-4)GlcNAc(b1-3)Gal(b1-4)GlcNAc(b1-2)Man(a1-3)]Man(b1-4)GlcNAc(b1-4)[Fuc(a1-6)]GlcNAc
# How it was run: as §1
# [16] = molecular target: Gal(b1-3)GlcNAc(b1-6)[Gal(b1-3)]GalNAc
# How it was run: as §1
# [17] = molecular target: Gal(b1-3)[Fuc(a1-4)]GlcNAc(b1-2)Man(a1-3)[Gal(b1-3)[Fuc(a1-4)]GlcNAc(b1-2)Man(a1-6)]Man(b1-4)GlcNAc(b1-4)[Fuc(a1-6)]GlcNAc
# How it was run: as §1
# [18] = molecular target: Gal(b1-3)[Fuc(a1-4)]GlcNAc(b1-6)GalNAc
# How it was run: as §1
# [19] = molecular target: Gal(b1-4)GlcNAc(b1-2)Man(a1-6)[GlcNAc(b1-2)Man(a1-3)]Man(b1-4)GlcNAc(b1-4)GlcNAc
# How it was run: as §1
# [20] = molecular target: Gal(b1-4)GlcNAc(b1-3)Gal(b1-4)Glc
# How it was run: as §1
# [21] = molecular target: Gal(b1-4)GlcNAc(b1-3)Gal(b1-4)GlcNAc(b1-2)Man(a1-3)[Gal(b1-4)GlcNAc(b1-3)Gal(b1-4)GlcNAc(b1-2)Man(a1-6)]Man(b1-4)GlcNAc(b1-4)GlcNAc
# How it was run: as §1
# [22] = molecular target: Gal(b1-4)GlcNAc(b1-3)Gal(b1-4)GlcNAc(b1-3)Gal(b1-4)GlcNAc(b1-3)Gal(b1-4)GlcNAc(b1-2)Man(a1-3)[Gal(b1-4)GlcNAc(b1-3)Gal(b1-4)GlcNAc(b1-3)Gal(b1-4)GlcNAc(b1-3)Gal(b1-4)GlcNAc(b1-2)Man(a1-6)]Man(b1-4)GlcNAc(b1-4)[Fuc(a1-6)]GlcNAc
# How it was run: as §1
# [23] = molecular target: Gal(b1-4)GlcNAc(b1-3)GalNAc
# How it was run: as §1
# [24] = molecular target: Gal3S(b1-4)Glc6S
# How it was run: as §1
# [25] = molecular target: Gal3S(b1-4)[Fuc(a1-3)]Glc6S
# How it was run: as §1
# [26] = molecular target: GalNAc(b1-3)Gal(a1-4)Gal(b1-4)GlcNAc
# How it was run: as §1
# [27] = molecular target: GalNAc(b1-4)GlcNAc
# How it was run: as §1
# [28] = molecular target: GalNAc4S6S(b1-4)GlcNAc
# How it was run: as §1
# [29] = molecular target: GlcNAc(a1-3)Gal(b1-4)GlcNAc
# How it was run: as §1
# [30] = molecular target: GlcNAc(a1-4)Gal(b1-4)GalNAc
# How it was run: as §1
# [31] = molecular target: GlcNAc(b1-3)Gal(b1-4)GlcNAc(b1-6)[Gal(b1-3)]GalNAc
# How it was run: as §1
# [32] = molecular target: GlcNAc(b1-4)GlcNAc(b1-4)GlcNAc
# How it was run: as §1
# [33] = molecular target: Kdn(a2-6)Gal(b1-4)GlcNAc
# How it was run: as §1
# [34] = molecular target: Man(a1-2)Man(a1-6)[Man(a1-3)]Man(a1-6)[Man(a1-2)Man(a1-2)Man(a1-3)]Man(b1-4)GlcNAc(b1-4)GlcNAc
# How it was run: as §1
# [35] = molecular target: Neu5Ac(a2-3)Gal(b1-4)GlcNAc(b1-2)Man(a1-3)[Neu5Ac(a2-3)Gal(b1-4)GlcNAc(b1-2)Man(a1-6)]Man(b1-4)GlcNAc(b1-4)GlcNAc
# How it was run: as §1
# [36] = molecular target: Neu5Ac(a2-3)Gal(b1-4)GlcNAc(b1-3)[Neu5Ac(a2-3)Gal(b1-4)GlcNAc(b1-6)]GalNAc
# How it was run: as §1
# [37] = molecular target: Neu5Ac(a2-3)Gal(b1-4)GlcNAc(b1-6)GalNAc
# How it was run: as §1
# [38] = molecular target: Neu5Ac(a2-3)Gal(b1-4)GlcNAc6S
# How it was run: as §1
# [39] = molecular target: Neu5Ac(a2-3)[GalNAc(b1-4)]Gal(b1-4)GlcNAc
# How it was run: as §1
# [40] = molecular target: Neu5Ac(a2-8)Neu5Ac(a2-3)Gal(b1-4)Glc
# How it was run: as §1
# [41] = molecular target: Neu5Ac(b2-6)Gal(b1-4)GlcNAc
# How it was run: as §1
# [42] = molecular target: Neu5Gc(b2-6)Gal(b1-4)GlcNAc
# How it was run: as §1
binder,measurement,setting,value
B1,glycan array binding signal (z-score),[1],-0.613
same,glycan array binding signal (z-score),[2],-0.022
same,glycan array binding signal (z-score),[3],1.93
same,glycan array binding signal (z-score),[4],-0.507
same,glycan array binding signal (z-score),[5],6.82
same,glycan array binding signal (z-score),[6],1.79
same,glycan array binding signal (z-score),[7],3.12
same,glycan array binding signal (z-score),[8],9.8
same,glycan array binding signal (z-score),[9],2.16
same,glycan array binding signal (z-score),[10],0.453
same,glycan array binding signal (z-score),[11],2.89
same,glycan array binding signal (z-score),[12],0.12
same,glycan array binding signal (z-score),[13],0.477
same,glycan array binding signal (z-score),[14],-0.032
same,glycan array binding signal (z-score),[15],1.41
same,glycan array binding signal (z-score),[16],0.112
same,glycan array binding signal (z-score),[17],-0.308
same,glycan array binding signal (z-score),[18],-0.229
same,glycan array binding signal (z-score),[19],0.324
same,glycan array binding signal (z-score),[20],-0.362
same,glycan array binding signal (z-score),[21],0.779
same,glycan array binding signal (z-score),[22],0.197
same,glycan array binding signal (z-score),[23],-0.445
same,glycan array binding signal (z-score),[24],0.421
same,glycan array binding signal (z-score),[25],1.96
same,glycan array binding signal (z-score),[26],3.99
same,glycan array binding signal (z-score),[27],8.56
same,glycan array binding signal (z-score),[28],-0.032
same,glycan array binding signal (z-score),[29],-0.384
same,glycan array binding signal (z-score),[30],0.069
same,glycan array binding signal (z-score),[31],-0.16
same,glycan array binding signal (z-score),[32],-0.425
same,glycan array binding signal (z-score),[33],-0.581
same,glycan array binding signal (z-score),[34],-0.821
same,glycan array binding signal (z-score),[35],-0.363
same,glycan array binding signal (z-score),[36],0.172
same,glycan array binding signal (z-score),[37],-0.315
same,glycan array binding signal (z-score),[38],-0.028
same,glycan array binding signal (z-score),[39],-0.469
same,glycan array binding signal (z-score),[40],-0.326
same,glycan array binding signal (z-score),[41],-0.408
same,glycan array binding signal (z-score),[42],-0.566
